Sampled rows, rich in hits. Any-hit rate of the full collection: about 1.1%.
RXFP1 agonist – activates the human relaxin receptor RXFP1 | HEK293T-RXFP1 cAMP TR-FRET, 30 min; response scale: percent of porcine relaxin response, buffer zero | Potency, µM (series often up to 57.5 µM), inactives show at the top dose activation, most hits filed as activators | 370,000 compounds, 0.3% hits; note: potency is the fitted concentration of half-maximal effect; % is set by controls: 0 for no effect and ±100 for the full control effect; nearly all actives have a fitted effect of over 60% in size
Target sequence (Q9HBX9 whole entry, looked up): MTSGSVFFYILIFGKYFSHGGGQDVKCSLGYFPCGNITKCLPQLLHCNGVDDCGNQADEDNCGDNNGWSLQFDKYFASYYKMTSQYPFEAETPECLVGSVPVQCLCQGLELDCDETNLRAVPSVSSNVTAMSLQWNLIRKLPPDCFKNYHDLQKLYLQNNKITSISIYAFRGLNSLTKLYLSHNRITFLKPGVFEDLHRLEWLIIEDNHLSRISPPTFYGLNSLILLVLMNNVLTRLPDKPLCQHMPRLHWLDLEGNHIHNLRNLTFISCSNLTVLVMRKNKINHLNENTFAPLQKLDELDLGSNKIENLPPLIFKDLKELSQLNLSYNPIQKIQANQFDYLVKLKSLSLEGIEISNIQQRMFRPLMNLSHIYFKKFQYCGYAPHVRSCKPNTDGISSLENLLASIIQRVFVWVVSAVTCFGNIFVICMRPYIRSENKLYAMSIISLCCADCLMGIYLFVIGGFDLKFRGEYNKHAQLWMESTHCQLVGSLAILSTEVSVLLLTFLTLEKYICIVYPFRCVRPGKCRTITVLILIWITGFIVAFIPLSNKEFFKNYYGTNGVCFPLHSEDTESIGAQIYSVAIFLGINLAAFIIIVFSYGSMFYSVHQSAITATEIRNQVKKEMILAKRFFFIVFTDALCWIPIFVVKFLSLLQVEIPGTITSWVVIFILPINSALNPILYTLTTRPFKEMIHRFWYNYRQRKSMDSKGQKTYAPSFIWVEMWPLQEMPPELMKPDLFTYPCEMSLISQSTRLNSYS
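HEK293T cells stably expressing RXFP1 were pretreated with the PDE4 inhibitor Ro 20174, exposed to compounds for 30 min at 37C, lysed, and cAMP was read by TR-FRET. Data normalized to buffer (basal) and 29 nM porcine relaxin (100%).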
gsp ag – agonists of gsp mutant (McCune-Albright syndrome); gsp mutant cells, cAMP HTRF, 30 min; Potency, µM (highest dose often 76.9 µM), inactives show at the top dose activation (cAMP increase), actives largely listed as activators; 340,000 compounds, 0.13% hits; AID 624287; active = well fitted activation curve with a large enough effect; inconclusive = small, poorly fitted or top-dose-only effect, or another doubt; inactive = no such curve, though single readings can be large or run the other way; cell line not stated here;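 note: phosphodiesterase inhibitor Ro 20-1724 added with compounds to block cAMP breakdown; potency is the fitted concentration of half-maximal effect; nearly all actives have a fitted effect of over 60% in size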
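Cells stably selected in G418 were plated at 2000/well, grown 16-24 hr, then given compounds in DMSO with the PDE inhibitor […] (300 uM solution added) for 30 min at 37C; cAMP was read by HTRF.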
a7 integrin act – activators of alpha7 integrin expression for muscular dystrophy; alpha7betagal myoblasts, beta-gal FDG fluorescence, 48 h; Potency, µM (series often up to 38.3 µM), inactives show at the top dose activation, usual class: activators; 350,000 compounds, 0.064% hits; AID 624291;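 note: potency is the fitted concentration of half-maximal effect; 100% = response of the positive control SU9516; nearly all actives have a fitted effect of over 60% in size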
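alpha7betagal+/- myoblasts (passage 13, 250/well) treated 48 h at 37C with compounds at 1:260 dilution of DMSO stock. Lysed, then beta-galactosidase activity read as FDG fluorescence (ex 480/em 540) after 30 min, with pre-read for autofluorescence.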
ASM inhibitor – inhibitors of human secretory acid sphingomyelinase | placental ASM, HMU-PC fluorogenic substrate, 60 min | 340,000 compounds, 0.006% hits | AID 504937 | Potency, µM (top dose mostly 57.5 µM), without a hit: at the top dose activity change, negative = inhibition, actives largely listed as inhibitors | P17405; note: potency is the fitted concentration of half-maximal effect
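qHTS format. ASM enzyme prepared from human placenta hydrolyses the fluorogenic substrate HMU-PC0 (9 uM final) over 60 min at 37 °C after a 10 min compound preincubation.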
RXFP1 antag – antagonists of human relaxin receptor RXFP1 | activity change, negative = inhibition, % at 57.5 µM | Q9HBX9 | AID 1259400 | 350,000 compounds, 0.59% hits | HEK293-RXFP1, relaxin-stimulated cAMP HTRF, 30 min; hits give low values;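 active = activity change of -60% or lower, but not beyond a set lower limit; inconclusive = change between -60% and -40%, or beyond the set limit; inactive = change above -40%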; note: % is set by controls: 0 for no effect and ±100 for the full control effect
gsp antagonist – antagonists of gsp mutant (McCune-Albright syndrome); gsp-mutant cells, cAMP HTRF, 30 min; Potency, µM (series often up to 76.9 µM), inactives show at the highest dose activity change, negative = inhibition, actives largely listed as inhibitors; AID 624288; 340,000 compounds, 0.4% hits; calls by dose curve; cell line not stated here;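 note: intracellular cAMP measured with PDE inhibitor Ro 20-1724 present during compound exposure; potency is the fitted concentration of half-maximal effect; % is set by controls: 0 for no effect and ±100 for the full control effect; nearly all actives have a fitted effect of over 65% in size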
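HTRF cAMP read-out (cAMP-d2 plus anti-cAMP antibody-K in lysis buffer, 30 min RT). Before lysis, cells are exposed to compounds with […] for 30 min at 37C in DPBS containing Ca/Mg, BSA and Tween 20.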
* marks the source's active call; other numbers are inactive results; i = inactive; ? = inconclusive; nt = no result given; [ ] = remark or other dose. Unless noted, calls come from the whole dose curve; as a rule, active = well fitted curve in the direction sought with a large enough effect; inconclusive = small, poorly fitted or top-dose-only effect, or another doubt; inactive = no such curve, though single readings can be large; an effect the other way counts as inactive or inconclusive.

SMILES	RXFP1 agonist	gsp ag	a7 integrin act	ASM inhibitor	RXFP1 antag	gsp antagonist
COc1ccc(-c2cc(=O)[nH]c(=S)[nH]2)cc1	4%	10µM*	5%	4%	-6	0%
CN(C)S(=O)(=O)N1CCC(Oc2cccc(C(=O)NC3CCCCC3)c2)CC1	2%	8%	0%	1%	12	?
COCCc1ccccn1	nt	nt	nt	nt	9	nt
O=C1/C(=C/c2ccc(N3CCOCC3)o2)SC(=Nc2ccccc2)N1CCc1c[nH]c2ccccc12	2%	-11%	-63%	-20%	-81*	8%
COc1ccc(CCn2c3c(c(=O)[nH]c2=O)C(NC(=O)c2ccc(C(C)(C)C)cc2)(C(F)(F)F)C(=O)N3)cc1OC (centres undefined)	0%	nt	nt	nt	-5	nt
Clc1ccc(-c2nc(-c3cc4cc(Cl)ccc4o3)cs2)cc1	0%	-8%	?	1%	9	28µM*
Cc1ccc(C(=O)C2=C(O)C(=O)N(CCCn3ccnc3)C2c2ccc(OC(C)C)cc2)o1 (centres undefined)	16µM*	?	23%	-3%	20	23%
O=C(CSc1ncnc2ccccc12)Nc1cc(S(=O)(=O)N2CCCCC2)ccc1Cl	16µM*	3.2µM*	-47%	0%	1	25%
O=P(O)(O)OC[C@@H](O)CO	nt	nt	nt	nt	3	nt
COCCOCC(OC)OC	nt	nt	nt	nt	-10	nt
CC(=O)Nc1cc2c3c(c1)CC(=O)N3CCC2	3%	-6%	-63%	-2%	10	50µM*
CCOc1ccc(S(=O)(=O)N(C(=O)c2ccncc2)c2ccc3oc(C)c(C(=O)OC)c3c2)cc1	1%	nt	nt	nt	-16	nt
C/C(=C(/CCO)SS/C(CCO)=C(\C)N(C=O)Cc1cnc(C)nc1N)N(C=O)Cc1cnc(C)nc1N	nt	nt	nt	nt	12	nt
Cc1ccc(NC(=O)CNc2ccc(Cl)c(Cl)c2)cc1S(=O)(=O)N(C)C	2%	-33%	-38%	-22%	5	40µM*
CN1C(=O)/C(=C\C(=O)c2cccs2)c2ccccc21	2%	34%[15.4 µM]	-68%	-7%	-98*	-2%
CCOC(=O)c1cccc(NC(=O)CCc2c(C)nn(-c3ccc(N4CCCC4)nn3)c2C)c1	1%	nt	nt	nt	4	nt
CCc1ccc(NS(=O)(=O)c2ccc(OC)c3ncccc23)cc1	-2%	7%	-7%	5%	34	0%
CS(=O)(=O)c1ncc(Cl)c(C(=O)Nc2ccc(OC(F)F)cc2)n1	12%	-2%	-56%	2%	-82*	-21%
O=C(CN1CCN(C(=O)c2ccc(-c3nc4ccccc4s3)o2)CC1)Nc1ccccc1Cl	0%	-4%[15.4 µM]	16%	-9%	-38	18µM*
O=[N+]([O-])c1ccc(Cl)c(S(=O)(=O)/N=C(/c2ccccc2)N2CCOCC2)c1	-1%	?	-15%	-2%	-61*	3%
CCC(C)NCCCOc1cc(Cl)ccc1Cl (centres undefined)	0%	20%	-10%	4%	-5	2%
CC(=O)c1c(C)[nH]c(C(=O)OCC(=O)Nc2cccc(S(=O)(=O)N3CCCC3)c2)c1C	1%	-71%	-35%	-13%	-2	32µM*
CCOC(=O)c1ccc(NC(=O)/C=C/c2cccs2)cc1	0%	?	8%	-9%	-102*	?
COc1ccc(NC(=O)/C(C#N)=C/c2ccc(-c3ccccc3C(=O)O)o2)cc1	0%	-54%	-23%	-1%	-2	-21%
Cc1ccc(CNC(=O)CCCCCn2c(=O)c3sccc3n(CC(=O)Nc3ccc(C)c(F)c3)c2=O)cc1	32µM*	nt	nt	nt	-4	nt
SMILES	RXFP1 agonist	gsp ag	a7 integrin act	ASM inhibitor	RXFP1 antag	gsp antagonist
O=C1NC(=Nc2ccccc2)S/C1=C\C=C\c1ccco1	1%	-30%	-40%	-10%	-102*	-24%
Cc1ccc(N(C(=O)c2cnccn2)C(C(=O)NC2CCCCC2)c2ccc(O)cc2)cc1 (centres undefined)	0%	-2%[15.4 µM]	-8%	1%	-2	nt
CN(C)C(CNc1ccc(C(F)(F)F)cc1[N+](=O)[O-])c1ccccc1 (centres undefined)	-1%	18%[15.4 µM]	0%	-8%	-7	-39%
CCCC(=O)NC(c1ccco1)c1cc(Cl)c2cccnc2c1O (centres undefined)	0%	11%	-54%	-5%	-66*	-5%
CCn1c(=O)[nH]c2cc(C(=O)Nc3cc(C)cc(C)c3)ccc2c1=O	1%	-5%[15.4 µM]	1%	17%	-1	5%
COc1ccc(N(C(=O)c2snc(C(N)=O)c2N)C(C(=O)NC2CCCC2)c2ccco2)cc1 (centres undefined)	1%	15%	8%	64%	-29	-11%
CCN(C(=O)c1cccn(Cc2ccccc2C)c1=O)c1ccccc1	0%	nt	nt	nt	nt	nt
Cc1ccc(C)c(C(=O)OCC(=O)Nc2cccc(S(=O)(=O)N3CCCCC3)c2)c1	-1%	5%	-42%	-2%	-2	25µM*
CCOc1cc(-c2ccc(OC(=O)c3ccc(Cl)cc3)c(OC)c2)cc(=O)c2c(C)oc(C)c12	0%	nt	nt	nt	-63*	nt
O=C(O)COc1ccccc1/C=C1\C(=O)Nc2ccc(Br)cc21	-1%	-9%[15.4 µM]	-27%	3%	-19	3%
COc1cccc(/C=N/NC(=O)Cn2cnc3c2c(=O)n(C)c(=O)n3C)c1OC	18µM*	29%[15.4 µM]	1%	-3%	-4	26%
Cc1cc(-c2ccc(C(C)C)c(S(=O)(=O)Nc3cc(C)on3)c2)on1	1%	?	?	0%	-65*	-27%
CCn1c(SCC(=O)Nc2sccc2C(N)=O)nnc1C1CC1	1%	5%	15%	-5%	-12	50µM*
O=C(Oc1ccc(F)cc1)c1nc(SCc2ccc(F)cc2)ncc1Cl	0%	nt	nt	nt	-2	nt
CN(C)c1ccc(C(=O)Nc2ccc(-c3nc4ccccc4o3)cc2)cc1	?	nt	nt	nt	6	nt
Cc1cc(N2CCOCC2)nc2ccc(NC(=O)CCC(=O)N3CCN(c4cccc(C(F)(F)F)c4)CC3)cc12	0%	3%	-41%	i	-12	40µM*
CCc1ccc(CN(Cc2ccco2)C(=O)c2ccc(C)cc2)cc1	-1%	nt	nt	nt	-68*	nt
C[C@@H](CN1CC(=O)NC(=O)C1)N1CC(=O)NC(=O)C1	nt	nt	nt	nt	-15	nt
COC(=O)c1ccc([C@H]2Nc3ccc(S(=O)(=O)Nc4cccc(C)c4)cc3[C@H]3C=CC[C@H]32)cc1	3%	nt	nt	nt	-70*	nt
Oc1ccc(O)c(Cc2nc3ccccc3s2)c1	-3%	-23%	27%	-3%	-77*	3%
Cc1cccc(N(C(=O)CNC(=O)c2ccco2)C(C(=O)NC2CCCC2)c2ccncc2)c1C (centres undefined)	0%	-2%[15.4 µM]	0%	1%	-3	6%
